# Measured values from ChEMBL document CHEMBL3988442, “University of Dundee, Small-Polar-MMV Screening Library” (2021).
# Out of some 69,000 compounds screened, about 950 (1.4%) showed an effect of 50% or more. This excerpt belongs to a sample that is enriched for strong results.
# Tested on: Mycobacterium tuberculosis
# Experiment: Cornell M. t heat shock assay; also: in the data most compounds retested in dose-response had high values
# Type: functional, organism-based
# Set-up: dose or concentration left out as unconfirmed
row,Structure (SMILES),Percent Effect [%]
1,CC1=C(C#N)C(=O)NC(=O)/C1=C\c1c(C)nn(-c2ccc(Cl)cc2)c1O,-14.1
2,COc1cc(C#N)ccc1OC12CCCN(CC1)C2 (stereo not given),-7.079
3,CCn1nc(CC(C)C)cc1C(=O)NCCCOC,92.73
4,CCOc1ccc2nc(CN3CCC(CNC(C)=O)C3)ccc2c1 (stereo not given),3.715
5,O=C(O)C(F)(F)F.O=C(O)C(F)(F)F.O=C([C@H]1C[C@H]2OCC[C@H]2N(Cc2cccnc2)C1)N1CCCO1,-0.4009
6,Cc1ccsc1CN1CCc2nc3ccsc3c(=O)n2CC1.Cl,3.746
7,COc1ccc(NC(=O)C2OC(c3cccs3)=NN2C(C)=O)cc1 (stereo not given),19.1
8,CC(C)NC(=O)N1C[C@H](OCc2cccnc2)[C@H]2COC[C@H]21.O=C(O)C(F)(F)F,2.427
9,c1ccc(-c2nc(CNCC3CCCN3c3cccnn3)co2)cc1 (stereo not given),102.8
10,C1CC(CO[C@@H]2CC[C@H]3[C@H]2OCCN3CC2CC2)CCO1.O=C(O)C(F)(F)F,-24.78
11,Cc1cnn(CC2CCCN2CC(=O)Nc2nc(C)cs2)c1 (stereo not given),100.4
12,CN(C)c1ncc(-c2cccc(C(N)=O)c2)c(C2CNCCO2)n1.Cl (stereo not given),-21.53
13,O=C(O)C(F)(F)F.O=C(O)C(F)(F)F.O=C1N(c2cncnc2)CCC12CCCN(Cc1cccnc1)C2 (stereo not given),-18.13
14,CNc1cncc(C2CCCN2S(=O)(=O)c2ccccc2)n1 (stereo not given),-16.46
15,CC(=O)N1N=C(c2ccccc2)OC1C(=O)NCCc1cccc(F)c1 (stereo not given),26
16,O=C1CC(NCc2ncc[nH]2)CN1CCc1cccc(Cl)c1 (stereo not given),14
17,CC(C)N1CCC2(C=C(C(=O)NC3CC3)c3ccccc32)CC1.O=C(O)C(F)(F)F,-2.25
18,O=S(=O)(CCN1CCOC(Cn2cccn2)C1)C(F)(F)F (stereo not given),103.2
19,O=C(c1ccoc1)N1CCc2ncnc(NCc3ccccn3)c2CC1,62.71
20,COC[C@@H]1CCC[C@]12CN(Cc1ccco1)CCO2.O=C(O)C(F)(F)F,-13.34

row,Structure (SMILES),Percent Effect [%]
1,CC(C)N1CCc2c(C(=O)N3CCOCC3)nn(C)c2C1.O=C(O)C(F)(F)F,1.567
2,CC(C)Cn1cnc2ccc(NC(=O)CCCn3cccn3)cc2c1=O,60.75
3,CC[C@H]1CN2CC[C@H]1C[C@@H]2CNCc1ccc(OC)cc1,-7.267
4,Cc1cc(=O)[nH]c(-n2nc(C)c(CCC(=O)NCC(C)C)c2C)n1,98.01
5,N#Cc1cccnc1NCc1ccc(S(=O)(=O)NC2CC2)cc1,26.85
6,Cc1sc2c(C3CCNCC3)nc(Nc3cccc(F)c3)n2c1C.Cl,26.64
7,Cc1nnc(CN(C)C2CCCN(Cc3noc(C4CC4)n3)C2)o1 (stereo not given),-4.888
8,Cc1oc(-c2ccc(Cl)cc2)nc1C(=O)NC1=NCCS1,105.8
9,O=C(NCCN1CCOCC1)c1ccn(-c2ccc3ccccn23)n1.O=C(O)C(F)(F)F,-22.38
10,Cc1noc(C)c1CN1CCO[C@H]2CN(Cc3nccn3C)C[C@H]21.O=C(O)C(F)(F)F.O=C(O)C(F)(F)F,-6.105
11,Cc1nc(CN2CCc3nc(NC(C)C)nc(C)c3C2)cs1,99.63
12,CCCc1cc(C(=O)NCCC2=CCCCC2)[nH]n1,8.132
13,CCN(Cc1csc(C)n1)c1cccc(CO)c1,-22.94
14,O=C(O)C(F)(F)F.O=C(O)C(F)(F)F.c1cc(CO[C@H]2CC[C@H]3[C@H]2OCCN3Cc2nccs2)ccn1,-1.961
15,Cl.O=S(=O)(c1ccc(Cl)cc1)N1CCc2nc(C3CCNCC3)ncc2C1,15.18
16,Cn1ccnc1CN1CCC2(CC1)CCN(c1ccccc1)C2=O.O=C(O)C(F)(F)F,8.178
17,O=C(O)C(F)(F)F.O=C(c1cscn1)N1CCc2ncnc(-c3cccnc3)c2CC1,-9.91
18,Cc1cnn(CCCNCc2csc(COc3ccccc3)n2)c1,15.28
19,COCCN1CCOCC2(C1)CN(C(=O)c1conc1C)CCO2.O=C(O)C(F)(F)F (stereo not given),15.5
20,CCn1cncc1CN(Cc1ccc(OC)cc1OC)CC1CCCO1.O=C(O)CC(O)(CC(=O)O)C(=O)O (stereo not given),-14.56

row,Structure (SMILES),Percent Effect [%]
1,CO[C@H]1C[C@@H]2CN(C(=O)c3cc4ccc(F)cc4[nH]3)C[C@@H]2C1,35.64
2,O=C(O)C(F)(F)F.O=C1CCCN1Cc1nnc2n1CCN(Cc1ccco1)CC2,8.62
3,Cc1ccc(N2CCC(c3cc(Cc4ccccc4)n[nH]3)CC2)nn1,6.303
4,CNC(=O)CN1CCCC12CCN(C(=O)c1ccoc1)CC2.O=C(O)C(F)(F)F,6.336
5,COc1cccc(CN(C)Cc2ccccc2C#N)c1OC,-6.46
6,O=C(NC1CC1)c1ccc2ccc(N3CCN(CC4CC4)CC3)n2c1,38.85
7,CN1CCc2cc(C(=O)N(C)C)c(NCC3CC3)nc2CC1.O=C(O)C(F)(F)F.O=C(O)C(F)(F)F,-30.07
8,CNC(=O)C1CCN(Cc2nc(-c3ccc(SC)cc3)oc2C)C1 (stereo not given),12.81
9,CCN1Cc2ccccc2N(C(=O)C2CCC2)CCC1=O,52.52
10,CCOc1cc(CN[C@@H]2COC[C@H]2Cc2cc(C)no2)ccc1O.O=C(O)CC(O)(CC(=O)O)C(=O)O,-17.97
11,CNC(=O)C1Cn2ccnc2C2(CCN(Cc3cccnc3)CC2)O1.O=C(O)C(F)(F)F.O=C(O)C(F)(F)F.O=C(O)C(F)(F)F (stereo not given),-3.867
12,COCCN1CCOCC12CCN(C(=O)c1cccnc1)CC2.O=C(O)C(F)(F)F,-43.19
13,O=C(CC1CCCC1)N1C[C@H](Oc2cccnc2)[C@H]2OCCC[C@H]21.O=C(O)C(F)(F)F,0.71
14,Cc1c(NCc2ccc(C#N)cc2)cccc1S(=O)(=O)NC1CC1,50.41
15,Cn1cc(CN2Cc3c(cnn3C)C(COCC3CC3)C2)cn1.O=C(O)C(F)(F)F.O=C(O)C(F)(F)F (stereo not given),-38.19
16,CC[C@H]1CN2CC[C@H]1C[C@@H]2CNC(=O)Nc1ccccc1,-5.923
17,O=C(O)C(F)(F)F.c1ccc(CN2CCCn3nnc(CNc4ncccn4)c3C2)nc1,11.56
18,CC[C@H]1CN2CC[C@H]1C[C@@H]2CNC(=O)Nc1cc(OC)cc(OC)c1,76.55
19,COc1ccc(CN2CCC3(CC2)NC(=O)CC3c2cnn(C)c2)cc1.O=C(O)C(F)(F)F (stereo not given),-26.9
20,O=C(c1cccs1)N1CC[C@H]2C[C@@H](c3nnc(C4CC4)o3)O[C@@H]2C1,56.75
